# According to PubChem BioAssay AID652119 (Broad Institute, 2013):
# Calls of active or inactive are those of the source.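 How the source made its calls: active means compounds whose fitted half-maximal cell-killing potency is at most twice their top tested dose; inconclusive means flat curve with 30 to 70% signal loss, or poor fit; inactive means the rest.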
# Test: loss of viability in embryonic kidney cells – cell-based, HEK293T, ATP luminescence, dry powder, cytotoxicity control, dose response (AID 652119)
# Conditions: CellTiter-Glo ATP luminescence, 48 h; series mostly up to 26 µM
row,Structure (SMILES),outcome
1,O=C(Nc1ccccc1)C1(CCOc2ccccc2)CCN(Cc2ccc(O)c(Cl)c2)CC1,inactive
2,CCOC(=O)c1c(CN2CCN(CCO)CC2)n(-c2ccccc2)c2cc(Br)c(O)cc12,inactive
3,CCOC(=O)C1(CCOC)CCN(Cc2ccc(O)c(Cl)c2)CC1,inactive
4,CCNC(=O)C1(CCOc2ccccc2)CCN(Cc2ccc(O)c(Cl)c2)CC1,inactive
5,C=CCOc1ccc(CN2CCC(CCOc3ccccc3)(C(=O)N(C)CC)CC2)cc1Cl,inactive
6,CCOC(=O)C1(CCOc2ccccc2)CCN(Cc2ccc(OC)c(Cl)c2)CC1,inactive
7,CCOC(=O)C1(Cc2ccccc2)CCN(Cc2ccc(O)c(Cl)c2)CC1,inactive
8,CCOC(=O)C1CCN(C(=O)OC(C)(C)C)CC1,inactive
9,CCOC(=O)C1(CCOc2ccccc2)CCN(Cc2ccc(OC)cc2)CC1,inactive
10,CCOC(=O)C1(CCOc2ccccc2)CCN(Cc2ccc(O)cc2)CC1,inactive
11,C/C1=C\C[C@H](OC(=O)c2ccc(O)cc2)/C(C)=C/[C@@H](O)C(C)(C)CCC1,inactive
12,O=C(N1CCCC1)C1(CCOc2ccccc2)CCN(Cc2ccc(O)c(Cl)c2)CC1,inactive
13,CCOC(=O)C1(CCOc2ccccc2)CCN(C(=O)c2ccc(O)c(Cl)c2)CC1,inactive
14,O=C(NC1CCCC1)C1(CCOc2ccccc2)CCN(Cc2ccc(O)c(Cl)c2)CC1,inactive
15,CCOC(=O)C1(CCOc2ccccc2)CCN(Cc2ccc(O)c(Cl)c2)CC1,inactive
16,C=CCOc1ccc(CN2CCC(CCOc3ccccc3)(C(=O)O)CC2)cc1Cl,inactive
17,CCOC(=O)C1(CCOc2ccccc2)CCN(Cc2cccc(Cl)c2)CC1,inactive
18,CCOC(=O)C1(CCOC)CCCN(Cc2ccc(Cl)cc2)C1 (configuration not stated),inactive
19,CCOC(=O)C1(CCOc2ccccc2)CCN(Cc2ccc3[nH]c(=O)oc3c2)CC1,inactive
20,C=CCOc1ccc(CN2CCC(CCOc3ccccc3)(C(=O)N3CCCC3)CC2)cc1Cl,inactive
21,CCOC(=O)C1(Cc2cccc(OC)c2)CCN(Cc2ccc(O)c(Cl)c2)CC1,inactive
22,C=CCOc1ccc(CN2CCC(CCOc3ccccc3)(C(=O)NC3CCCC3)CC2)cc1Cl,inactive
23,CCOC(=O)C1(CCOc2ccccc2)CCN(C(=O)OC(C)(C)C)CC1,inactive
24,CC(C)(C)OC(=O)C1(CCOc2ccccc2)CCN(Cc2ccc(O)c(Cl)c2)CC1,inactive
25,C/C1=C\[C@@H](O)C(C)(C)CCCC2(C)OC2C[C@@H]1OC(=O)c1ccc(O)cc1 (some centres not stated),inactive
26,C=CCOc1ccc(CN2CCC(CCOc3ccccc3)(C(=O)OCC)CC2)cc1Cl,inactive
27,CC(C)OC(=O)C1(CCOc2ccccc2)CCN(Cc2ccc(O)c(Cl)c2)CC1,inactive
